VACV mCherry inh: inhibitors of vaccinia virus infection (mCherry reporter signal). Potency, µM (titrated, usually from 36.5 µM), inactives show at the top dose activity change, negative = inhibition, hits mostly inhibitors. hit rate 0.63% among 310,000. Vaccinia virus mCherry reporter infection, fluorescence. AID 720579; calls by dose curve; tested in A549 cells; further: potency means the concentration at half of the fitted maximal effect; nearly all actives have a fitted effect of over 35% in size
FMDV inh: foot and mouth disease virus antiviral activity. Potency, µM (doses to about 57.9 µM), inactives show at the highest dose activity change, negative = inhibition, actives largely listed as inhibitors. AID 1159524. hit rate 1.2% among 410,000. FMDV antiviral cell-based qHTS; calls by dose curve; tested in HEK293T cells; further: read-out not given here; potency means the concentration at half of the fitted maximal effect; nearly all actives have a fitted effect of over 45% in size
HCMV antiviral: blocks human cytomegalovirus replication | HFF cells, HCMV-luciferase reporter, 72 h; hits give low values | activity change, negative = inhibition, % at 57.5 µM | hit rate 4.5% among 410,000 | AID 1259415; in the data active means activity change below about -60%; inconclusive means no clear call, values can overlap the other calls; inactive means above about -39%
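Screen run at 2 compound doses on HFFs infected with reporter HCMV, MOI 1 PFU/cell. Luciferase activity from cell lysates at 72 h post infection gave inhibition relative to buffer-only and Salinomycin wells.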
Giardia FBPA inh: blocks Giardia fructose-bisphosphate aldolase activity | AID 2451 | A8B2U2 | hit rate 0.71% among 290,000 | Potency, µM (titrated, usually from 59.6 µM), without a hit: top-dose activity, negative = inhibition, actives largely listed as inhibitors | purified Giardia FBPA; further: potency means the concentration at half of the fitted maximal effect; nearly all actives have a fitted effect of over 55% in size
Target sequence (A8B2U2 whole entry, looked up): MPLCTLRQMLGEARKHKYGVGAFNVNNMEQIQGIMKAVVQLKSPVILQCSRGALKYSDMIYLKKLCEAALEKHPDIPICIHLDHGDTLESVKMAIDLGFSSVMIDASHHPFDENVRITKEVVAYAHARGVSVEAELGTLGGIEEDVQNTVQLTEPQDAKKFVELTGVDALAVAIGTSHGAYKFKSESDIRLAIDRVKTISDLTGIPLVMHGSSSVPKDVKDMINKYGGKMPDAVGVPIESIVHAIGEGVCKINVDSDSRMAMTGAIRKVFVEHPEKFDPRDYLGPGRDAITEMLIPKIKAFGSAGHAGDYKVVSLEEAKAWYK
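Giardia FBPA (40 nM reagent) was preincubated 10 min at RT with compound (up to 57.5 uM final), then substrate plus GAPDH/TPI/NAD/arsenate coupling system with diaphorase/resazurin was added; resorufin fluorescence (525/598 nm) was read after 20 min.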
HCV inh: inhibitors of hepatitis C virus infection | Potency, µM (top dose mostly 41.8 µM), for the others: top-dose activity change, negative = inhibition, usual class: inhibitors | Huh7.5.1 HCVcc-Cre infection, luciferase reporter, 44 h | hit rate 3.4% among 340,000; further: potency means the concentration at half of the fitted maximal effect
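Infectious HCVcc-Cre (~0.5 moi) was added to cells just after compound, with cells seeded 4 h earlier at 1,000 per well. Luciferase activity after 44 h culture reported infection; substrate was incubated 15 min at room temperature before reading.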
VACV Venus inh: inhibitors of vaccinia virus (Venus reporter); hit rate 0.46% among 330,000; Vaccinia virus Venus reporter expression, fluorescence; Potency, µM (doses to about 36.5 µM), without a hit: at the highest dose activity change, negative = inhibition, usual class: inhibitors; calls by dose curve; tested in A549 cells; further: potency means the concentration at half of the fitted maximal effect; nearly all actives have a fitted effect of over 30% in size
Numbers without * were called inactive; i = inactive; u = inconclusive; x = not tested or not shown; ! = a repeat was not active; [ ] = dose if it differs, or a comment. Rows were chosen to be rich in hits. Some 7.5% of all compounds tested hit in one or more screens of this group. Unless noted, the call rests on the fitted dose curve; in most records, active means well fitted curve in the direction sought with a large enough effect; inconclusive means small, poorly fitted or top-dose-only effect, or another doubt; inactive means no such curve, though single readings can be large; an effect the other way counts as inactive or inconclusive. On the % scale 0 is the no-effect control and ±100 the full control effect.

SMILES	VACV mCherry inh	FMDV inh	HCMV antiviral	Giardia FBPA inh	HCV inh	VACV Venus inh
Cc1ccc(S(=O)(=O)N2CCN(C(=O)c3ccc4ccccc4n3)CC2)c(C)c1	i	35%	9	x	-33%	-13%
COc1ccc(Nc2nnc(-c3ccc(C)c(S(=O)(=O)N4CCOCC4)c3)c3ccccc23)cc1	-18%	5%	-99*	x	x	-25%
NC(=O)NC(=O)CSc1nc2sc(-c3ccccc3)cc2c(=O)n1-c1ccccc1	i	u	-70*	-1%	1%	-16%
COc1ccc(N(CC(=O)NCc2ccco2)C(=O)CNS(=O)(=O)c2ccc(Cl)cc2)cc1	-24%	6%	-20	2%	3%	-15%
CCN(CC)c1ccc(C=C2C(=O)N(C)C(=S)N(C)C2=O)o1	7%	-3%	1	-2%	3%	85%
CC1CC2(C)Oc3ccccc3CC2C(C)C1CNCCCN(C)C (stereo not given)	u	u	-99*	-2%	u	14µM*
CCOc1ccc(C(C)=O)cc1COC(=O)c1cc([N+](=O)[O-])ccc1N1CCOCC1	-3%	-21%	-25	x	u	-19%
COc1ccc(-n2ncc(Cl)c(Cl)c2=O)cc1	-21%	8.9µM*	-101*	0%	3.5µM*	-22%
O=C(Nc1ccc2c(c1)OCCO2)c1cc(-c2ccccn2)nc2ccc(Br)cc12	4%	-19%	-94*	-2%	-29%	-2%
COc1cccc(NC(=O)Cn2c(=O)n(Cc3ccc4c(c3)OCO4)c(=O)c3oc4ccccc4c32)c1	-4%	-13%	-20	x	x	-5%
Cc1nn(Cc2ccccc2Cl)c(C)c1NC(=O)c1nc2ncccn2n1	-20%[1.46 µM]	-14%	-63*	4%	16%	-11%
Cn1c(C(C(=O)NCC2CCCO2)N(CCc2ccccc2)C(=O)Cn2nnc3ccccc32)nc2ccccc21 (stereo not given)	i	9%	-65*	6%	11%	-15%
CC(=O)Nc1ccc(NC(=O)c2nc(S(=O)(=O)Cc3cccc(C)c3)ncc2Cl)cc1	i	20µM*	-101*	x	u	-8%
CCC1CN(CCNC(=O)c2ccc3c(c2)OCCO3)Cc2cc(OC)ccc2O1 (stereo not given)	-9%	8%	x	x	x	0%
COCCNC(=O)CSc1nc2cc3c(cc2c(=O)n1CCCC(=O)NCc1ccc(OC)cc1)OCO3	-10%	-13%	-62*!	7%	2%	9%
N=c1c(C(=O)NCc2ccco2)cc2c(=O)n3ccccc3nc2n1Cc1ccc(Cl)cc1	x	-3%	19	-26%	5µM*	x
O=C1CSC(=S)N1c1cccnc1	3%	x	2	-16%	7%	17%
COC(=O)c1nc(-c2ccc3c(n2)C(=O)C(N)=C(OC)C3=O)c(N)c(-c2ccc(OC)c(OC)c2O)c1C	-8%	u	u	10µM*	2.2µM*	-5%
Cc1ccc(OCCCCn2c(CO)nc3ccccc32)cc1	-10%	0%	-65*	0%	-13%	-15%
CCc1ccc(NC(=O)CN2C(=O)CC(C)S(=O)(=O)c3ccccc32)cc1 (stereo not given)	-1%	-14%	-15	3%	2%	-3%
Cc1ccc(CSc2nnc3ccc(-c4ccncc4)nn23)cc1	x	1%	-60*	4%	-17%	x
O=C(Nc1ccc(F)cc1F)c1csc(-c2ccccc2)n1	-18%	35%	36	1%	u	-10%
Cc1ccc(OCCCCNC(C)c2ccccc2)c(C)c1 (stereo not given)	-16%	-29%	12	u	10µM*	-16%
COc1cc(NC(=O)CCS(=O)(=O)c2nc(-c3cccs3)cc(C(F)(F)F)n2)cc(OC)c1OC	u	25µM*	-98*	x	x	-23%
Cc1cc(NC(=O)c2cc(-c3cccc(Cl)c3)on2)nn1Cc1ccc(Cl)cc1	u	u	-80*	x	x	u
SMILES	VACV mCherry inh	FMDV inh	HCMV antiviral	Giardia FBPA inh	HCV inh	VACV Venus inh
CCN(CC)c1ccc(C(=O)NNC(=O)CCl)cc1	-6%	4%	-35	u	u	-9%
CC(=O)Nc1ccc(N2N=C(C)C(N=Nc3ccccc3)C2=O)cc1 (stereo not given)	x	16%	-101*	-19%	-2%	x
Cc1nn(Cc2ccccc2Cl)c(C)c1NC(=O)c1cc(-c2ccc(F)cc2)on1	x	-14%	2	-1%	3.5µM*	x
Cc1cc(OCc2cc(C(=O)NC(C)c3c(C)nn(C)c3C)no2)cc(C)c1Cl (stereo not given)	x	-1%	u	x	11µM*	x
CCOc1ccc(S(=O)(=O)Nc2ccc(C(=O)NNC(=O)c3ccncc3)cc2)cc1	-1%	63%	4	x	12%	-6%
Cc1c(N2C(=O)/C(=C/c3ccccc3)SC2=S)c(=O)n(-c2ccccc2)n1C	u	-30%	u	6%	-6%	-27%
Nc1nonc1C(=O)NCCNCc1ccccc1F	6%	8%	2	x	x	-6%
Cc1ccc(S(=O)(=O)C[C@@H]2OC[C@H](Cc3ccccc3)N2S(=O)(=O)c2ccc(C)cc2)cc1	-27%	17%	-61*	x	x	-19%
Cc1cc(N2CCN(C)CC2)nc2ccc(NC(=S)NCCN3CCc4ccccc4C3)cc12	x	-22%	u	-13%	11µM*	x
COc1cc(OC)cc(C(=O)NC(=S)NNC(=O)c2cnccn2)c1	i	-1%	-89*	u	u	-19%
COc1ccccc1NC(=S)NCC1CCCCC1	x	57%	-66*	4%	u	x
CCOc1ccccc1NC(=O)C(OC(=O)c1ccccc1NS(=O)(=O)c1cccs1)c1ccccc1 (stereo not given)	-17%	-1%	u	-5%	-22%	-19%
CC(=O)N(C)c1ccc(OCC(O)Cn2c(C)nc3ccccc32)cc1 (stereo not given)	-12%	u	-25	0%	11µM*	-5%
O=S(=O)(NC1CCCC1)c1ccc(S(=O)(=O)N2CCc3ccccc32)cc1	u	u	-99*	3%	u	u
NC(=S)N=Nc1c(O)[nH]c2cc(F)c(F)cc12	3.2µM*	-15%	-29	-15%	-4%	2.2µM*
CN(C)CCCN(C(=O)C1=COCCO1)c1nc2ccc(Br)cc2s1	u	-5%	6	-20%	13µM*	-29%
NC(CCc1ccccc1)c1csc(NC(=O)Nc2ccccc2Oc2ccccc2)n1 (stereo not given)	u	u	-12	x	x	11µM*
CCN1C(=O)CSc2ccc(C(=O)NC3CCCCC3)cc21	x	-5%	5	7%	u	x
CCOc1ccc(NC(=O)Nc2c[nH]c(=O)[nH]c2=O)cc1	0%	0%	10	x	x	7%
CCNC(=O)NC(=O)c1csc([N+](=O)[O-])c1	i	4%	25	4%	u	-13%
